From PubChem BioAssay AID2551 (National Center for Advancing Translational Sciences (NCATS), 2010)
In all, about 310,000 compounds went through this assay and about 17,000 (5.5%) were called active. Another 11% or so got no clear call; they are omitted. The sample holds actives, similar compounds and a random draw of the others, so the mix is not that of the screen. Values without a mark were called inactive. The call rests on the fitted dose curve; in most records, active means well fitted inhibition curve with a large enough effect; inconclusive means small, poorly fitted or top-dose-only effect, or effect the other way; inactive means no such curve, though single readings can be large or run the other way.

Target: Nuclear receptor ROR-gamma (Mus musculus) (UniProt P51450)
Experiment: qHTS for inhibitors of ROR gamma transcriptional activity; further: nearly all actives have a fitted effect of over 60% in size
Details: Drosophila S2 Gal4-RORgamma UAS-luciferase reporter, 20 h; series mostly up to 53.6 µM; activity change, negative = inhibition: at the top concentration
How it was run: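 Compounds are pin-transferred onto Drosophila Schneider cells expressing a copper-inducible Gal4–ROR gamma transactivation domain fusion. After 1 hr, copper sulfate is added to 700 uM final; luciferase is read 20 hr later.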
On the % scale 0 is the no-effect control and ±100 the full control effect; potency means the concentration at half of the fitted maximal effect.

Nuclear receptor ROR-gamma (Mus musculus), sequence (P51450 whole entry, looked up): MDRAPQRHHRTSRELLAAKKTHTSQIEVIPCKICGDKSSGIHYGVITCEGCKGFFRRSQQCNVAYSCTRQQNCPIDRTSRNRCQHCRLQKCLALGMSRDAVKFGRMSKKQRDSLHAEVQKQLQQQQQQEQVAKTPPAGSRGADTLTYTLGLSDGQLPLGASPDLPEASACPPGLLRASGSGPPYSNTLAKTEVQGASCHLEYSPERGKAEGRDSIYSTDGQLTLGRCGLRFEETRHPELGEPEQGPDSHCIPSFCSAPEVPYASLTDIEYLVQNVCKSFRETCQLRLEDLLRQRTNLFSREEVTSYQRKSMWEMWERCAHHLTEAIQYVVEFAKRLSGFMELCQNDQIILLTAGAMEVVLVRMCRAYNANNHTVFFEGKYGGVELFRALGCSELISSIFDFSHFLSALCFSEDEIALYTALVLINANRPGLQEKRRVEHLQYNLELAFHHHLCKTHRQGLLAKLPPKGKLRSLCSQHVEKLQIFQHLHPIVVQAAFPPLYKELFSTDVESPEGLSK

SMILES | activity change, negative = inhibition | Potency
c1ccc(CN=C2Nc3ccccc3CS2)nc1 |  | 11.2 µM (active)
Cc1cccc(CS(=O)(=O)c2ncc(Cl)c(C(=O)Nc3ccc(F)cc3)n2)c1 |  | 6.31 µM (active)
Oc1ccc(-n2nnnc2SCc2c(F)cccc2Cl)cc1 | -29.8% | 
Cc1cc(/C=N/NC(=O)CC2(C)OCCO2)c(C)n1-c1ccc(Cl)c(Cl)c1 |  | 17.8 µM (active)
Cc1cc(C)cc(C(=O)NCCN2CCOCC2)c1 | -10.6% | 
O=C1Nc2ccccc2/C1=C/c1ccnc2ccccc12 | -13.4% | 
Cc1ccc(CN2CCN(c3ncccn3)CC2)c(C)c1 | 18.7% | 
CC(C)CC[n+]1ccn(C2=C([O-])c3ccccc3C(=O)/C2=N\S(=O)(=O)c2ccccc2)c1 |  | 11.2 µM (active)
Cc1ccn2c(=O)c(C(=O)NCCC3=CCCCC3)c(O)nc2c1 | -18.2% | 
CCOC(=O)C1(Cc2ccccc2C)CCCN(S(C)(=O)=O)C1 (centres undefined) | -2.12% | 
Cc1ccc(C(=O)OCC(=O)NC(=O)Cc2ccccc2)c(O)c1 | -14.9% | 
S=c1nc2ccccc2c2nc(-c3cccnc3)[nH]n12 |  | 0.447 µM (active)
O=C(NCCc1c[nH]c2ccccc12)C(=O)NCC1CCCO1 (centres undefined) | 27.4% | 
CC(C)Oc1ccc(C(CC(=O)N2CCOCC2)C(C)C)cc1 (centres undefined) | 11.9% | 
CCC(NC(=O)c1cc(COc2ccc(F)c(F)c2)on1)c1ccncc1 (centres undefined) | 24.8% | 
CN(C)c1ccc(S(=O)(=O)NCC(=O)NCC2CCCCC2)cc1[N+](=O)[O-] | -1.36% | 
CN(C(=O)CC1C(=O)NCCN1Cc1ccc2ccccc2c1)C1CCOCC1 (centres undefined) | -9.24% | 
Clc1ccc(-c2nnc(-c3ccccc3)nc2N2CCSCC2)cc1 | 1.66% | 
Cc1cc(C(=O)N/N=C/c2ccc(N3CCOCC3)cc2)c(C)o1 | 1.46% | 
CCc1nnc(NC(=O)c2nc3nccc(C)n3n2)s1 | -5.51% | 
Cc1nc2nc(C)c(NS(=O)(=O)c3ccc(C(C)(C)C)cc3)c(=O)n2[nH]1 | -9.88% | 
Cc1cc(C)n(CC(O)COc2ccc(C(C)(C)C)cc2)n1 (centres undefined) | -13.9% | 
Cc1ccc(C)c(-n2ccnc2SCC(N)=O)c1 | 10.4% | 
COc1ccc(/C=N/NC(=O)c2cccc(C(F)(F)F)c2)cc1 |  | 12.6 µM (active)
CCOC(=O)c1ccc(N2C(=O)CC(Sc3nc(O)c(CC)c(=O)[nH]3)C2=O)cc1 (centres undefined) | -0.429% | 
Cc1ccc(OCc2n[nH]c(=S)n2-c2ccc(C)cc2)cc1 | -0.176% | 
COc1ccc(CC(=O)Nc2nc3n(n2)C(c2ccccc2)CC(=O)N3)cc1OC (centres undefined) | -4.03% | 
CCCCc1ccc(NC(=O)NCc2cccnc2)cc1 | 26.2% | 
CCN1C(=O)c2cccc3c(S(=O)(=O)Nc4ccccc4O)ccc1c23 | -39.5% | 
